Laboratory results published in the supplement of paper PMC6555819.

test system: PPARg:RXRa IVT, anti-PPARg (NR concentration 270 nM, RXRa partner concentration 90 nM); assay: PBM binding z-score (relative to random genomic background probes); higher = stronger binding; sequences stand for … in GC…GCGATTGACAGCGTAGAATGAAGG
Method in brief: (§1)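 Scanned fluorescence from custom Agilent 4×180K protein-binding microarrays was regression-normalized. Binding z-scores use random background probes as reference. Ligand-free nuclear receptor dimers were incubated on the arrays for 1 h and detected with antibodies against each partner (one per run).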

Sequence | PBM binding z-score
TTACCAGGGTGAAGGTCGTTGATCCCTCTGTAGA | 3.97
TCATATAGGTAAACTGGTGAAAGTCCGTAAGTTA | 2.69
TCTATTAGTTCATTAGGGCAACCGAAACAGCGGA | 2.95
TCTTGTAGATCAACGGTTAAGAAAGCCGAAGCCT | 0.568
TCTAGTTAGTCAAAGGTCACACACTCGAAATGCG | 4.43
ATCTCTATGTAACCAAGTTCAGTGAATGCCGAAC | 0.707
TGAATGAGGTTATAAGATCACGGAACGTTGCAAA | 2.19
CGTCAAAGTTCGAGGTAACGTAACAGAAAGCAGC | 0.878
CAAACTAGGCCAAAGGTCAAAGTCGAGCCAACCA | 7.78
GCATATAGGTAATAGAAGGTGAAAGTCCGATTGT | 3.21
TCTTGTAGATCAGCAGGTTAAGAAGGCTGGCCAA | 0.182
GCTGCTAGGTCAACTGATCGTCAGCTAAAGCTCG | 4.1
TTACCAAGGGGAAGGTCGTTGATCCCTCTGTAGA | 0.449
CTCGAAAGGTTGGTTGAGGTGAGTATACGGATAA | 0.667
TCTTGTAGATAAATAGAGGTTAAGAAAGTGCGCT | 0.875
GCTCGGAGGATAAGGTCAGAGCTTTGTCCGTAGA | 0.29
TCATATCGGTAAAGGTGAAAGTCGAACGATATGA | 2.05
CGTCCAAGGTCAACGGTCAGTGAAGAGATGACGG | 4.39
GCTATTAGTTGATAGGGCAACCGAATGATTCTCG | 0.394
GATACAGGGTCAAGGCCGGAGTACGCGTATTGAT | 3.81

Sequence | PBM binding z-score
CGAACTAGGTCATTGACACGACAGTGAATAGTAA | 8.44
CCTACTGTGCCAAAGGTCATTGATTCCAATGCTC | 5.97
TCTCGGAGTACACGAAAGGTCAGAGCTCGACATC | 1.77
CCAGACAGGTGAAAGGGAACTCAGTCTGGTACGC | 1.02
ATCTAAAGGTCGTGAGGTGAGTATACAGAAAGGC | 2.89
CCGACTGCGGCAAAGGTTACCATACTCAGTACGA | 0.732
TCTTGTAGCTCAGCAGGTTAAGAAAGCTGGCCAA | -0.372
CCTACTGGGCGAAAGGTCATTGATTCCAATGCTC | 5.79
ATTGAAAGGTCGTGAGGTGAGTATACAGAAAGGC | 3.15
CTAGACAGGTGAGAAGGTAACTCAGCCTCGATTA | 0.891
AGTCAAAGTTCACTAGGTGACGTAAGATTCAGCT | 6.05
TCTTGTAGATCAAGCAGGTTAAGCAAGCCTGAGT | 0.529
GCTAGCAGGCCATTTGGTTCACTCAATGACGGGC | -0.11
CCTAGCAGGCCAAGCTGGGTCACTCAAGGCTTGA | 0.818
GCAGAGAGGTGAAACGCAGGTAACTCAGGGTGGC | 1.97
TCTTGTAGATTAAGCAGGTTAAGAAAGCCTGAGT | 0.902
CCTGGTAGGTCAATGGTCAGCTAAAGCAGCTCGC | 5.35
GCAGACAGGTGAAACGCACGTAACTCAGGGTGGC | 0.58
TCTAGAAGGCCAGAGGGTCACTCAAGAGGTACGG | 0.693
GGAGACAGGTGAAACGCAGGTAACTCAGGGTGGC | 0.901

test system: PPARg DBDmut:RXRa IVT, anti-PPARg (DBD mutation: PPARg1 K132A/R137A, NR concentration 270 nM, RXRa partner concentration 90 nM); assay: as above
Method in brief: as §1

Sequence | PBM binding z-score
TTACCAGGGTGAAGGTCGTTGATCCCTCTGTAGA | 0.161
TCATATAGGTAAACTGGTGAAAGTCCGTAAGTTA | 1.43
TCTATTAGTTCATTAGGGCAACCGAAACAGCGGA | 1.5
TCTTGTAGATCAACGGTTAAGAAAGCCGAAGCCT | 0.699
TCTAGTTAGTCAAAGGTCACACACTCGAAATGCG | 1.17
ATCTCTATGTAACCAAGTTCAGTGAATGCCGAAC | 0.85
TGAATGAGGTTATAAGATCACGGAACGTTGCAAA | 1.02
CGTCAAAGTTCGAGGTAACGTAACAGAAAGCAGC | -1.11
CAAACTAGGCCAAAGGTCAAAGTCGAGCCAACCA | 2.58
GCATATAGGTAATAGAAGGTGAAAGTCCGATTGT | 0.445
TCTTGTAGATCAGCAGGTTAAGAAGGCTGGCCAA | -0.501
GCTGCTAGGTCAACTGATCGTCAGCTAAAGCTCG | 0.249
TTACCAAGGGGAAGGTCGTTGATCCCTCTGTAGA | -0.647
CTCGAAAGGTTGGTTGAGGTGAGTATACGGATAA | -0.538
TCTTGTAGATAAATAGAGGTTAAGAAAGTGCGCT | 1.18
GCTCGGAGGATAAGGTCAGAGCTTTGTCCGTAGA | -0.531
TCATATCGGTAAAGGTGAAAGTCGAACGATATGA | 0.818
CGTCCAAGGTCAACGGTCAGTGAAGAGATGACGG | 0.975
GCTATTAGTTGATAGGGCAACCGAATGATTCTCG | -0.22
GATACAGGGTCAAGGCCGGAGTACGCGTATTGAT | -0.0401

Sequence | PBM binding z-score
CGAACTAGGTCATTGACACGACAGTGAATAGTAA | 3.78
CCTACTGTGCCAAAGGTCATTGATTCCAATGCTC | 0.578
TCTCGGAGTACACGAAAGGTCAGAGCTCGACATC | 0.689
CCAGACAGGTGAAAGGGAACTCAGTCTGGTACGC | 0.273
ATCTAAAGGTCGTGAGGTGAGTATACAGAAAGGC | 1.3
CCGACTGCGGCAAAGGTTACCATACTCAGTACGA | 0.0182
TCTTGTAGCTCAGCAGGTTAAGAAAGCTGGCCAA | -0.853
CCTACTGGGCGAAAGGTCATTGATTCCAATGCTC | -0.635
ATTGAAAGGTCGTGAGGTGAGTATACAGAAAGGC | 1.53
CTAGACAGGTGAGAAGGTAACTCAGCCTCGATTA | 0.184
AGTCAAAGTTCACTAGGTGACGTAAGATTCAGCT | 1.29
TCTTGTAGATCAAGCAGGTTAAGCAAGCCTGAGT | -0.37
GCTAGCAGGCCATTTGGTTCACTCAATGACGGGC | -0.667
CCTAGCAGGCCAAGCTGGGTCACTCAAGGCTTGA | -0.82
GCAGAGAGGTGAAACGCAGGTAACTCAGGGTGGC | -0.463
TCTTGTAGATTAAGCAGGTTAAGAAAGCCTGAGT | 0.0777
CCTGGTAGGTCAATGGTCAGCTAAAGCAGCTCGC | 0.462
GCAGACAGGTGAAACGCACGTAACTCAGGGTGGC | 0.226
TCTAGAAGGCCAGAGGGTCACTCAAGAGGTACGG | -0.301
GGAGACAGGTGAAACGCAGGTAACTCAGGGTGGC | -1.26
